Source: PubChem BioAssay (EPA / NIEHS)
Values joined by “and” are separate entries in the source; they are usually repeats but may differ in a detail not shown here. Equal entries are not always repeated. More than one record can exist for a structure, and the calls need not agree. Active and inactive are the calls of the source. The calls were made as follows: active = hit-call score of the fitted dose curve at least 0.9, where 1 is the maximum; inactive = score below 0.9.

Assay: CCTE_Shafer_MEA_dev_per_network_spike_spike_percent: CCTE's Neural Network Formation Assay for Percent of Spikes in a Network Spike, Shafer Lab (AID 2284054)
Procedure: CCTE_Shafer_MEA_dev assay is conducted using Axion Biosystems 48 well microelectrode array (MEA) plates and Maestro recording system. Each well of the MEA plate contains a grid of 16 microelectrodes embedded in the culture surface. Electrically active cells, such as neurons, can be cultured over the electrodes, and electrical activity in these cells can be recorded extracellularly. The spontaneous firing of neurons is captured from each electrode on a microsecond timescale providing both temporally and spatially precise data. […] The CCTE_Shafer_MEA_dev assay uses primary cultures of rat cortical neurons. Recordings are made on days post-plating 5, 7, 9 and 12. As these cultures mature over time, neural networks develop functional activity and form cohesive networks in which electrical activity can be highly coordinated. CCTE_Shafer_MEA_dev_per_network_spike_spike_percent is 1 of 19 assay components of the CCTE_Shafer_MEA_dev assay. It measures the percent of spikes (action potential firings) in a network spike (temporally-clustered group of spikes across multiple electrodes) as the number of spikes that occur within a 0.05 s time window at the peak of a network spike divided by the total number of spikes during a recording in a microelectrode array (MEA) using Axion Biosystems Maestro 768 channel amplifier with the AxIS adaptive spike detector. To collapse across multiple recordings made on days post-plating 5, 7, 9 and 12, the trapezoidal area-under-the-curve of the component is calculated.Data from the assay component CCTE_Shafer_MEA_dev_per_network_spike_spike_percent was analyzed into 1 assay endpoint. This assay endpoint, CCTE_Shafer_MEA_dev_per_network_spike_spike_percent, was analyzed in the negative analysis fitting direction relative to DMSO as the negative control and baseline of activity. Using a type of functional reporter, gain or loss-of-signal activity can be used to understand electrical activity.
On the day prior to culture, each well was coated thoroughly with 150 uL of 0.05% polyethyleneimine (PEI, Sigma Cat P3143) in 50 mM HEPES (Sigma Cat H7523) at a pH of 8. The plate was incubated at 37C for one hour. PEI was rinsed out with 500 uL of sterile water three times. Plates were stored at 4C until the day of culture. This culture was plated at a seeding density of 1.5 x 10^5 cells/well on a 48-well MEA plate, prepared as described above. Cells were administered via a 25 uL media/laminin ([…]; Sigma Cat L2020-1MG) drop directly onto the microelectrode array, as adding the cells with the laminin results in better attachment than pre-coating with laminin. After 2 hours, an additional 475 uL of cortical media was added and the cells returned to the incubator. Exposure starts at day 0 of plating and is continued over twelve days of network development until the experiment is terminated. Cells are fed with fresh medium on DIV 5 and 9, following the recordings on those days. The entire volume of media in the well is exchanged and any vehicle or compound treatment is renewed. Complete details are found in OP-NHEERL/ISTD/SBB/TJS/2015-03-r0 (available on request, email shafer.tim@epa.gov). Measurement of the electrical activity is non-invasive, and recordings can be made from the same plate over multiple different days of the culture. In cortical neurons, this allows for the measurement of extracellular action potentials over the period during which networks form in the MEA plate.

SMILES | outcome | AC50
C#CCOC(=O)[C@@H](C)Oc1ccc(Oc2ncc(Cl)cc2F)cc1 | inactive | 
O=C(O)c1ccccc1 | inactive | 
S=C([S-])NCCNC(=S)[S-].[Mn+2] | inactive | 
CC(C)(c1ccc(O)cc1)c1ccc(O)cc1 | inactive | 6.65 µM (active)
S=C(S)NCCNC(=S)S.[Mn+2].[S-]C([S-])=NCCN=C([S-])[S-].[Zn+2] | inactive | 
OB(O)O | inactive | 
CSC(=O)c1cccc2nnsc12 | inactive | 
CCN(CC)C(=O)c1cccc(C)c1 | inactive | 
COCCO | inactive | 
Oc1ccc(C(c2ccc(O)cc2)C(Cl)(Cl)Cl)cc1 | inactive | 
CCCN(CCC)C(=O)SCC | inactive | 
CCCCC(CC)CN1C(=O)C2C3C=CC(C3)C2C1=O (stereo unspecified) | inactive | 
CC1(C)C(C=C(Cl)Cl)C1C(=O)OCc1cccc(Oc2ccccc2)c1 (stereo unspecified) |  | 22.2 µM (active) and 5.34 µM (active)
CCCCOCCOCCOCc1cc2c(cc1CCC)OCO2 | inactive | 
Cc1nn(C)c(Oc2ccccc2)c1C=NOCc1ccc(C(=O)OC(C)(C)C)cc1 |  | 0.00238 µM (active)
